Active and inactive are the calls of the source. Rule for the calls: active = hit-call score of the fitted dose curve at least 0.9, where 1 is the maximum; inactive = score below 0.9.
Tested on: not listed separately
Experiment: ATG_DR4_LXR_CIS: Attagene CIS-FACTORIAL HepG2 Assay for human Liver X Receptor (LXR), DR4 submotif (AID 2282929)
Details: HepG2 Attagene DR4 cis-reporter, mRNA transcription; actives raise or lower the signal
In short: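 Measures endogenous transcription factor activity via a DR4-driven reporter transcript in human HepG2 cells. Compounds incubated 24 h; mRNA quantified by RT-PCR and capillary electrophoresis, analysed as gain or loss of signal versus DMSO.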
In the case of `Cc1[nH]cnc1C[C@H]1CCc2c(C)c3ccccc3n2C1=O`, the AC50 is reported as 42.1 µM (active). With `CC(C)CCCCCCCOC(=O)CCCCC(=O)OCCCCCCCC(C)C` the outcome was “inactive”. For `O=P(OC(CCl)CCl)(OC(CCl)CCl)OC(CCl)CCl`, the outcome was “inactive”. In the case of `CN(C)c1ccc(Cc2ccc(N(C)C)cc2)cc1`, the outcome is reported as “inactive”. For `CC(C)=CCCC(C)=CC=O`, the AC50 was 183 µM (active). With `COC(=O)c1ccccc1O` the AC50 was 26.1 µM (active). With `O=C1CCC(N2C(=O)c3ccccc3C2=O)C(=O)N1` (stereo not drawn) the outcome was “inactive”. With `CC(C)CC(C)(O)C#CC(C)(O)CC(C)C` (stereo not drawn) the outcome was “inactive”. For `CCC(C)(C)C(=O)O[C@H]1C[C@@H](C)C=C2C=C[C@H](C)[C@H](CC[C@@H]3C[C@@H](O)CC(=O)O3)[C@H]21`, the outcome was “inactive”. With `CC(C)(O)c1coc(S(=O)(=O)NC(=O)Nc2c3c(cc4c2CCC4)CCC3)c1` the outcome was “inactive”. In the case of `O=C(OC[C@H]1O[C@@H](OC(=O)c2cc(O)c(O)c(OC(=O)c3cc(O)c(O)c(O)c3)c2)[C@H](OC(=O)c2cc(O)c(O)c(OC(=O)c3cc(O)c(O)c(O)c3)c2)[C@@H](OC(=O)c2cc(O)c(O)c(OC(=O)c3cc(O)c(O)c(O)c3)c2)[C@@H]1OC(=O)c1cc(O)c(O)c(OC(=O)c2cc(O)c(O)c(O)c2)c1)c1cc(O)c(O)c(OC(=O)c2cc(O)c(O)c(O)c2)c1`, the outcome is reported as “inactive”. For `Cn1cnc([N+](=O)[O-])c1Sc1ncnc2nc[nH]c12`, the outcome was “inactive”. With `O=C(O)CC(O)C(=O)O` (stereo not drawn) the outcome was “inactive”. In the case of `CC[C@H](C)C(=O)O[C@H]1C[C@@H](C)C=C2C=C[C@H](C)[C@H](CC[C@@H]3C[C@@H](O)CC(=O)O3)[C@H]21`, the AC50 is reported as 52.4 µM (active). For `O=c1n(CC2CO2)c(=O)n(CC2CO2)c(=O)n1CC1CO1` (stereo not drawn), the outcome was “inactive”. For `COCCOc1cc2cc(C(=O)NC3CCN(C(C)C)CC3)n(CC(=O)Nc3ccc(Cl)cn3)c2cn1`, the AC50 was 71.6 µM (active). For `CC(C)=CCC/C(C)=C/CO`, the outcome was “inactive”. For `CCOC(=O)CC(CC(=O)OCC)(OC(C)=O)C(=O)OCC`, the outcome was “inactive”. For `Cc1ccc(C)c(O)c1`, the outcome was “inactive”. In the case of `CCCCCCCCCCCCCCCO`, the AC50 is reported as 57.7 µM (active). In the case of `CC[C@H]1OC(=O)[C@H](C)[C@@H](O[C@H]2C[C@@](C)(OC)[C@@H](O)[C@H](C)O2)[C@H](C)[C@@H](O[C@@H]2O[C@H](C)C[C@H](N(C)C)[C@H]2O)[C@](C)(O)C[C@@H](C)C(=O)[C@H](C)[C@@H](O)[C@]1(C)O`, the outcome is reported as “inactive”. For `CC(C)CCO`, the outcome was “inactive”. For `CC(C)CCCCCCOC(=O)c1ccc(C(=O)OCCCCCCC(C)C)c(C(=O)OCCCCCCC(C)C)c1`, the outcome was “inactive”. For `Cc1c(-c2cccnc2)c2ccccc2n1CCCCC(=O)O`, the outcome was “inactive”. With `CCCCC(CC)COC(=O)c1ccc(C(=O)OCC(CC)CCCC)cc1` (stereo not drawn) the outcome was “inactive”. For `CCCCCCCCO`, the outcome was “inactive”. In the case of `O=C(O)CCN(C1(C(=O)NO)CCCC1)S(=O)(=O)c1ccc(Oc2ccc(F)cc2)cc1`, the outcome is reported as “inactive”. For `COc1cccc(-c2ccc(/C=C\CN3CCCCCC3)cc2Cl)c1`, the outcome was “inactive”. For `CC(C)=CCC/C(C)=C\CO`, the outcome was “inactive”.

Biological target: Aryl hydrocarbon receptor (Homo sapiens) (UniProt P35869)
Sequence (P35869 whole entry, looked up): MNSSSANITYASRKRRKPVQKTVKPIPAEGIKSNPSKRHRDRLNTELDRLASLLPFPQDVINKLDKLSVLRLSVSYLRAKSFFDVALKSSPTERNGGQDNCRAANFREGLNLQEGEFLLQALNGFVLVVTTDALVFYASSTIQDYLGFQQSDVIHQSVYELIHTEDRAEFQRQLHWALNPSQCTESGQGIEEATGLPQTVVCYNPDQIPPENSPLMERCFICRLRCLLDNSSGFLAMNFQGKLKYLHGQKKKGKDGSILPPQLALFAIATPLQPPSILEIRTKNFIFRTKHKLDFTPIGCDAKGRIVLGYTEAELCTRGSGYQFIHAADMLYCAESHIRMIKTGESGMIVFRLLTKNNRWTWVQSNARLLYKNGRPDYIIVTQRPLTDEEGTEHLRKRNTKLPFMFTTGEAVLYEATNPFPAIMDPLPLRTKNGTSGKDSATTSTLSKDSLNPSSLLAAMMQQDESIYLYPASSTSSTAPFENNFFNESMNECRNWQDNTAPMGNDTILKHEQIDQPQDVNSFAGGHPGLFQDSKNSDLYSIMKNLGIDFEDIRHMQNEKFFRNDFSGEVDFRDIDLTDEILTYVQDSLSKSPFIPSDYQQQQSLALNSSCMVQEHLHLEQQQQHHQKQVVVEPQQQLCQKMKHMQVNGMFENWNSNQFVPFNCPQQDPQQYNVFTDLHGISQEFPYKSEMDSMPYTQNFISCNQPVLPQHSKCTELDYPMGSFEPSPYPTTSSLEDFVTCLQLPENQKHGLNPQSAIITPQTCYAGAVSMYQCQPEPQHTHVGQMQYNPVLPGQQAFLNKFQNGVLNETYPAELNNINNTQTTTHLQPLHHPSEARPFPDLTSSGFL
Experiment: ATG_Ahr_CIS: Attagene CIS-FACTORIAL HepG2 Assay for human Aryl Hydrocarbon Receptor (Ahr) (AID 2282930)
Details: HepG2 AhR cis-factorial reporter transcription; actives raise or lower the signal
In short: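 Following 24 h of chemical dosing, transfected HepG2 liver cells with cis-driven reporter units were lysed for RNA; reporter mRNA was quantified via RT-PCR and capillary electrophoresis, and responses fitted bidirectionally from DMSO.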
In the case of `Cc1[nH]cnc1C[C@H]1CCc2c(C)c3ccccc3n2C1=O`, the outcome is reported as “inactive”. In the case of `CC(C)CCCCCCCOC(=O)CCCCC(=O)OCCCCCCCC(C)C`, the AC50 is reported as 64.9 µM (active). With `O=P(OC(CCl)CCl)(OC(CCl)CCl)OC(CCl)CCl` the outcome was “inactive”. With `CN(C)c1ccc(Cc2ccc(N(C)C)cc2)cc1` the outcome was “inactive”. In the case of `CC(C)=CCCC(C)=CC=O`, the AC50 is reported as 78.9 µM (active). For `COC(=O)c1ccccc1O`, the outcome was “inactive”. In the case of `O=C1CCC(N2C(=O)c3ccccc3C2=O)C(=O)N1` (stereo not drawn), the outcome is reported as “inactive”. In the case of `CC(C)CC(C)(O)C#CC(C)(O)CC(C)C` (stereo not drawn), the outcome is reported as “inactive”. For `CCC(C)(C)C(=O)O[C@H]1C[C@@H](C)C=C2C=C[C@H](C)[C@H](CC[C@@H]3C[C@@H](O)CC(=O)O3)[C@H]21`, the outcome was “inactive”. In the case of `CC(C)(O)c1coc(S(=O)(=O)NC(=O)Nc2c3c(cc4c2CCC4)CCC3)c1`, the outcome is reported as “inactive”. In the case of `O=C(OC[C@H]1O[C@@H](OC(=O)c2cc(O)c(O)c(OC(=O)c3cc(O)c(O)c(O)c3)c2)[C@H](OC(=O)c2cc(O)c(O)c(OC(=O)c3cc(O)c(O)c(O)c3)c2)[C@@H](OC(=O)c2cc(O)c(O)c(OC(=O)c3cc(O)c(O)c(O)c3)c2)[C@@H]1OC(=O)c1cc(O)c(O)c(OC(=O)c2cc(O)c(O)c(O)c2)c1)c1cc(O)c(O)c(OC(=O)c2cc(O)c(O)c(O)c2)c1`, the outcome is reported as “inactive”. With `Cn1cnc([N+](=O)[O-])c1Sc1ncnc2nc[nH]c12` the outcome was “inactive”. For `O=C(O)CC(O)C(=O)O` (stereo not drawn), the outcome was “inactive”. In the case of `CC[C@H](C)C(=O)O[C@H]1C[C@@H](C)C=C2C=C[C@H](C)[C@H](CC[C@@H]3C[C@@H](O)CC(=O)O3)[C@H]21`, the outcome is reported as “inactive”. With `O=c1n(CC2CO2)c(=O)n(CC2CO2)c(=O)n1CC1CO1` (stereo not drawn) the outcome was “inactive”. For `COCCOc1cc2cc(C(=O)NC3CCN(C(C)C)CC3)n(CC(=O)Nc3ccc(Cl)cn3)c2cn1`, the AC50 was 6.53 µM (active). With `CC(C)=CCC/C(C)=C/CO` the outcome was “inactive”. For `CCOC(=O)CC(CC(=O)OCC)(OC(C)=O)C(=O)OCC`, the outcome was “inactive”. With `Cc1ccc(C)c(O)c1` the outcome was “inactive”. With `CCCCCCCCCCCCCCCO` the outcome was “inactive”. For `CC[C@H]1OC(=O)[C@H](C)[C@@H](O[C@H]2C[C@@](C)(OC)[C@@H](O)[C@H](C)O2)[C@H](C)[C@@H](O[C@@H]2O[C@H](C)C[C@H](N(C)C)[C@H]2O)[C@](C)(O)C[C@@H](C)C(=O)[C@H](C)[C@@H](O)[C@]1(C)O`, the outcome was “inactive”. For `CC(C)CCO`, the outcome was “inactive”. In the case of `CC(C)CCCCCCOC(=O)c1ccc(C(=O)OCCCCCCC(C)C)c(C(=O)OCCCCCCC(C)C)c1`, the outcome is reported as “inactive”. With `Cc1c(-c2cccnc2)c2ccccc2n1CCCCC(=O)O` the outcome was “inactive”. In the case of `CCCCC(CC)COC(=O)c1ccc(C(=O)OCC(CC)CCCC)cc1` (stereo not drawn), the AC50 is reported as 66 µM (active). With `CCCCCCCCO` the outcome was “inactive”. For `O=C(O)CCN(C1(C(=O)NO)CCCC1)S(=O)(=O)c1ccc(Oc2ccc(F)cc2)cc1`, the outcome was “inactive”. With `COc1cccc(-c2ccc(/C=C\CN3CCCCCC3)cc2Cl)c1` the outcome was “inactive”. For `CC(C)=CCC/C(C)=C\CO`, the outcome was “inactive”.
